Source: PubChem BioAssay
This is a sample that favours compounds with a hit; in the whole collection about 2.1% have one here.
FUS yeast rescue = rescues growth of FUS-expressing yeast; Potency, µM (titrated, usually from 76.6 µM), most hits filed as activators; 390,000 compounds, 0.24% hits; S. cerevisiae FUS-expressing, growth rescue, OD600, 24 h; AID 1347120; further: nearly all actives have a fitted effect of over 55% in size
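Quantitative HTS measuring growth restoration of FUS-toxic yeast. Galactose-induced cells (OD 0.005) were exposed 24hr at 30C to compounds at several concentrations, then absorbance at 600 nm was recorded.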
TDP43 rescue = TDP-43 toxicity inhibition in yeast | TDP-43 expressing yeast growth rescue, BacTiter-Glo, 24 h | Potency, µM (doses to about 46.1 µM), hits mostly activators | 410,000 compounds, 1.8% hits; further: nearly all actives have a fitted effect of over 50% in size
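Yeast expressing TDP-43 (pregrown in raffinose, seeded at OD600=0.02 in galactose medium) exposed to compounds 24 hr at 30 deg C. Growth read by BacTiter-Glo luminescence; rescue of toxicity appears as increased signal.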
Abeta yeast res = restores growth of yeast expressing A-beta42 peptide; yeast expressing A-beta42, growth rescue, OD600, 48 h; response scale: 0% DMSO, 100% iron-clioquinol control; Potency, µM (titrated, usually from 46.1 µM), usual class: activators; 410,000 compounds, 0.063% hits; further: nearly all actives have a fitted effect of over 55% in size
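Yeast A-beta toxicity model in growth medium with pinned compounds, 48 h at 30 C; growth read as absorbance at 600 nm. Normalized to FeCl3/clioquinol equimolar mix (positive) and DMSO (negative).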
aSyn yeast inh = alpha-synuclein toxicity inhibition in yeast; 370,000 compounds, 0.14% hits; Yeast expressing alpha-synuclein, growth rescue, BacTiter-Glo, 24 h; AID 652106; Potency, µM (titrated, usually from 46.1 µM), hits mostly activators; further: nearly all actives have a fitted effect of over 65% in size
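Galactose-induced alpha-syn yeast (OD600=0.02, raffinose-pregrown) + pinned cpd, 24 hr, 30 deg C; growth by BacTiter-Glo luminescence. Growth restoration scores as activation.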
Each line names hits and unclear results; the compound was inactive in the other large screens; ! = not active in a repeat. The call rests on the fitted dose curve; in most records, active means well fitted curve in the direction sought with a large enough effect; inconclusive means small, poorly fitted or top-dose-only effect, or another doubt; inactive means no such curve, though single readings can be large; an effect the other way counts as inactive or inconclusive.

CCCN1C(=O)/C(=C\c2ccncc2)SC1=Nc1ccccc1	TDP43 rescue inconclusive (no result: FUS yeast rescue)
COc1ccc2c(c1)CCC/C2=N/OC(=O)c1ccccc1OC	TDP43 rescue 16µM
Cc1ccccc1CC1C(=O)Nc2ccc(Br)cc21 (stereo not drawn)	TDP43 rescue 13µM, Abeta yeast res inconclusive (no result: aSyn yeast inh)
O=C(Cc1ccc(S(=O)(=O)N2CCOCC2)s1)N1CCN(S(=O)(=O)c2ccccc2[N+](=O)[O-])CC1	FUS yeast rescue 22µM
COc1ccccc1Nc1ncnc2c1nc1n2CCCCC1	none (no result: aSyn yeast inh)
COC(=O)[C@]12CCCCC=C1N(Cc1cccc3ccccc13)C(=O)[C@H](CC(=O)NCc1ccc(C)o1)C2	FUS yeast rescue inconclusive
CCc1ccc(CN(C)C(=O)CCc2nc3ccccc3n(-c3ccc(OC)cc3)c2=O)cc1	FUS yeast rescue inconclusive, TDP43 rescue 18µM
CCC(C)CNC(=O)CSc1nnc(-c2cccnc2)n1C1CCCCC1 (stereo not drawn)	none (no result: TDP43 rescue, Abeta yeast res, aSyn yeast inh)
Oc1cccc2c(NC(=S)Nc3ccc(SC(F)F)cc3)cccc12	TDP43 rescue 11µM
Cc1cccc(C(=O)OCC(=O)c2c(C)[nH]c3ccccc23)c1O	TDP43 rescue inconclusive
c1ccc2c(c1)OCC(c1nn3c(Cn4nnc5ccccc54)nnc3s1)O2 (stereo not drawn)	FUS yeast rescue 32µM
O=C(C1CCCN(S(=O)(=O)c2ccc(F)cc2)C1)N1CCCCCC1 (stereo not drawn)	none (no result: FUS yeast rescue)
CC(=O)c1ccc(Oc2nc(C)nc3c2oc2ccccc23)cc1	none (no result: aSyn yeast inh)
CNC[C@H]1Oc2ccc(NC(=O)Cc3cn(C)c4ccccc34)cc2CC(=O)N([C@@H](C)CO)C[C@H]1C	FUS yeast rescue inconclusive
O=C(O)c1ccc(-n2nc(C(F)(F)F)c3c2CCCC3)cc1	TDP43 rescue 16µM
CC(=O)c1cccc(OCc2cc(C(=O)NCCC3=CCCCC3)no2)c1	none
Cc1onc(-c2ccccc2)c1C(=O)OCC(=O)c1ccc(F)cc1	TDP43 rescue 20µM
O=S(=O)(NCCc1csc(-c2ccccc2)n1)c1ccc2c(c1)OCCO2	TDP43 rescue 20µM
CC(C)[C@@H]1Cc2[nH][nH]c(=O)c2[C@H](c2ccc(F)cc2)O1	TDP43 rescue 11µM
Cc1cc(C)cc(Cn2c(C)c(C(=O)N(C)Cc3ccc(F)cc3)sc2=O)c1	TDP43 rescue 32µM
COc1cccc2cc(/C(=N/O)c3ccccc3)oc12	TDP43 rescue 11µM
CC(C)(C)C1CCC(=NNC(=O)c2cc3c(s2)CCCC3)CC1 (stereo not drawn)	none (no result: FUS yeast rescue)
COC(=O)C1(C(=O)OC)C[C@H](c2cccs2)N(Cc2ccccc2OC)[C@@H]1c1ccc(F)cc1	none
CC(=O)Nc1ccc(-c2nnc(SCc3ccccc3)n2C)cc1	none (no result: FUS yeast rescue, TDP43 rescue, Abeta yeast res)
Cc1cc(C)cc(N(CCC#N)C(=O)CSc2nc3ccccc3c(=O)[nH]2)c1	none
O=C(CCc1nc2ccccc2c(=O)[nH]1)N1CCN(S(=O)(=O)c2cccc(F)c2)CC1	none (no result: FUS yeast rescue)
Cc1ccc(-c2nc3ncccc3o2)cc1NC(=O)c1ccc(-c2cccc(Cl)c2C)o1	none (no result: aSyn yeast inh)
COc1cc(NC(=O)c2ccccc2Cl)c2ncccc2c1	TDP43 rescue 20µM
C(=N\Nc1nncc2ccccc12)/c1ccccc1	TDP43 rescue 22µM
COc1ccccc1CNC(=O)CN1C(=O)CSc2c1c(C)nn2-c1ccccc1	none (no result: aSyn yeast inh)
O=[N+]([O-])c1ccccc1/C=N/Nc1nnc(-c2ccccc2)c(-c2ccccc2)n1	none (no result: FUS yeast rescue)
CCC(C)n1c(=N)c(C(=O)NCc2ccco2)cc2c(=O)n3cc(C)ccc3nc21 (stereo not drawn)	none (no result: aSyn yeast inh)
CCOC(=O)C(CC)n1cnc2c(nnn2-c2ccc(F)cc2)c1=O (stereo not drawn)	none
O=C(NCc1ccc2c(c1)OCO2)C(=O)NCC1OCCN1S(=O)(=O)c1ccccc1 (stereo not drawn)	none
Clc1ccc(-c2nnc(C3CCCCC3)o2)cc1	TDP43 rescue 11µM
O=C(NCc1cccnc1)/C(=C/c1ccccc1)NC(=O)c1ccccc1	none
O=Nc1c(O)n(Cc2ccccc2)c2ccccc12	none
Clc1cccc(CNc2ncnc3c2nc2n3CCCC2)c1	TDP43 rescue 13µM, Abeta yeast res inconclusive (no result: aSyn yeast inh)
CCS(=O)(=O)NCCc1csc(-c2cccnc2)n1	TDP43 rescue inconclusive
COc1ccc(CN(C)C(=O)c2cc(S(=O)(=O)N3CCOCC3)ccc2N2CCCC2)cc1	none
C#CCOCCOCCOCCNc1nc(N2CCN(C(=O)CCCCCCCCCCNC(=O)[C@H](CO)n3cc(CCCSC)nn3)CC2)nc(N2CCN(C(=O)CCCCCCCCCCNC(=O)[C@H](CCCCN)n3cc(CCO)nn3)CC2)n1	FUS yeast rescue 12.6µM, TDP43 rescue inconclusive
O=[N+]([O-])c1ccc(CNc2cccc(F)c2)s1	TDP43 rescue 11µM, Abeta yeast res inconclusive
COc1ccc(NCC(O)COc2ccc(C(C)(C)C)cc2)cc1 (stereo not drawn)	TDP43 rescue 16µM, Abeta yeast res inconclusive
O=C(Cc1ccc(OCC2CCCCC2)cc1)NO	aSyn yeast inh 22µM (no result: FUS yeast rescue, TDP43 rescue, Abeta yeast res)
COc1ccc(NC(=S)N2CCC3CC2c2c(Cl)cccc23)c(OC)c1 (stereo not drawn)	TDP43 rescue 14µM
O=C(Cn1nc2c(cc1=O)CCCC2)Nc1ccccc1C(F)(F)F	none (no result: aSyn yeast inh)
NS(=O)(=O)c1cccc(NC(=O)COC(=O)CNC(=O)c2ccc(-c3ccccc3)cc2)c1	none
COc1ccc(OC)c(NC(=O)Cn2cnc3onc(-c4ccc(Cl)cc4)c3c2=O)c1	none (no result: aSyn yeast inh)
CCOc1ccccc1NC(=O)CSc1nnc(-c2ccco2)o1	TDP43 rescue 13µM
Cc1ccc(CNC(=O)C2CCN(C(=O)Nc3ccc(C)cc3)CC2)cc1	none
Cn1c(=O)c(S(=O)C2CCCCC2)c(O)c2ccccc21 (stereo not drawn)	TDP43 rescue inconclusive
Cc1nn(C(C)C(=O)N2CCN(c3ccccn3)CC2)c(=O)c2cc3occc3n12 (stereo not drawn)	none
CCc1c(C)c2c(C)nn(-c3ccccc3)c2oc1=O	TDP43 rescue 25µM
Cc1cc(C)cc(-n2c(C)nc3cc(C(=O)O)ccc32)c1	TDP43 rescue 12.6µM!
CC(Sc1nc2ccccc2s1)C(=O)Nc1nnc(C(C)C)s1 (stereo not drawn)	TDP43 rescue 25µM
Cc1ccc(C(=O)O/N=C(\c2ccccc2)c2cccnc2)cc1	TDP43 rescue 18µM
CCCOc1ccc(C(=O)Nc2cc(-c3nc4ccccc4[nH]3)ccc2C)cc1	TDP43 rescue 13µM (no result: aSyn yeast inh)
CC1(C(=O)NS(=O)(=O)c2cccc(C#N)c2)CCN1C(=O)Cc1cc(F)ccc1F (stereo not drawn)	none
CCC(C(=O)N1CCN(c2ccc(OC)cc2)CC1)n1nc(C)n2c(cc3occc32)c1=O (stereo not drawn)	FUS yeast rescue inconclusive (no result: aSyn yeast inh)
COC(=O)[C@]12C[C@H](CC(=O)NCCc3ccccc3OC)C(=O)N(Cc3cccc4ccccc34)C1=C[C@H](C(C)(C)C)O[C@@H]2C	FUS yeast rescue 14µM (no result: TDP43 rescue, Abeta yeast res, aSyn yeast inh)
O=C(CCCn1ncn2c(cc3occc32)c1=O)N1CCc2ccccc2C1	none
C=CCn1c(SCc2ccc(C#N)cc2)nnc1-c1cccc(Cl)c1	TDP43 rescue 14µM
COC(=O)C1=C(C)NC(C)=C(C(=O)OCC(C)C)C1c1ccccc1[N+](=O)[O-] (stereo not drawn)	TDP43 rescue 35µM
